The text below walks through data of PubChem BioAssay (EPA / NIEHS).

Inconclusive results are not listed. The source holds several records for some structures; these can differ, active in one and inactive in another. Active and inactive are the calls of the source. Rule for the calls: active = hit-call score of the fitted dose curve at least 0.9, where 1 is the maximum; inconclusive = response in the unintended direction; inactive = score below 0.9.

One may read the AC50 as the midpoint of the concentration-response curve, whichever way the signal moves.

The assay is described as follows: ATG_XTT_Cytotoxicity: Cytotoxicity Assessment in the Attagene TRANS-FACTORIAL HepG2 Assay (AID 2283584).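 For AC50: cells exposed to compound for 24 h before reading; active means loss of viability signal versus DMSO baseline.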 As for the experimental part: ATG_XTT_Cytotoxicity is a cell-based, single-readout assay that uses HepG2, a human liver cell line, with measurements taken at 24 hours after chemical dosing in a 24-well plate.ATG_XTT_Cytotoxicity is one of one assay component(s) measured or calculated from the ATG_XTT_Cytotoxicity assay. It is designed to make measurements of cell number, a form of viability reporter, as detected with […] signals by XTT cytotoxicity assay technology.Data from the assay component ATG_XTT_Cytotoxicity was analyzed into 1 assay endpoint. This assay endpoint, ATG_XTT_Cytotoxicity, was analyzed in the positive analysis fitting direction relative to DMSO as the negative control and baseline of activity. Using a type of viability reporter, loss-of-signal activity can be used to understand changes in the viability. Furthermore, this assay endpoint can be referred to as a primary readout, because the performed assay has only produced 1 assay endpoint. To generalize the intended target to other relatable targets, this assay endpoint is annotated to the cell cycle intended target family, where the subfamily is cytotoxicity.
Human liver HepG2 cells are transiently transfected with multiple reporter transcription units (MRTUs) in 6-well plates using FuGene 6 reagent (Roche; 3 ml FuGene/1 mg DNA). The MRTU constructs are regulated by a cis-regulating element (promoter). […] A major difference between the CIS and TRANS system is that in CIS activities of endogenous TFs are measured, whereas the TRANS assay evaluates changes in activities of exogenous, chimeric NR-Gal4 proteins. […] At the end of 24 hour incubation, total RNA was isolated using TriZol reagent (Invitrogen). The isolated RNA is then reverse-transcribed using oligo(dT) primer and Mo-MLV reverse transcriptase (Invitrogen) with DNAse I (Ambion) treatment for 30 min. The one-tenth of the produced cDNA was amplified by PCR using Taq DNA polymerase (Invitrogen) and two reporter sequence-specific primers. The PCR products were fluorescently labeled by primer extension with 6-arboxyfluorescein (6-FAM) 5'-labeled reporter sequence-specific primer (2 min at 95 C, 20 s at 68 C and 10 min at 72 C) and these products were digested with 5U of HpaI (New England Biolabs) for 2h at 37 C. The fragments were purified using Qiaquick PCR columns (Qiagen), analyzed on an ABI 3130xL genetic analyzer (Applied Biosystems) with peak positions identified by using a set of X-rhodamine (ROX)-labeled MapMarker1000 molecular weight standards (BioVentures). The raw capillary electrophoresis data was processed using Attagraph software (Attagene).
Turning to `Cc1c2ccccc2c(C)c2c1ccc1ccccc12`, the result was inactive and the AC50 was 56.2 µM (active).

Turning to `Cc1ccc(C(C)C)cc1`, the result was inactive.

Regarding `OCCO`, the call was inactive.

On to `O=C(O)Cc1cc(I)c(Oc2ccc(O)c(I)c2)c(I)c1`, for which the compound was classed as inactive.

`C[C@]12CC[C@@H]3c4ccc(O)cc4CC[C@H]3[C@@H]1CCC2=O`: the outcome was inactive.

In the case of `CC/C(=C(/CC)c1ccc(O)cc1)c1ccc(O)cc1`, the result was inactive.

Turning to `CC(=O)N1CCN(c2ccc(OC[C@H]3CO[C@](Cn4ccnc4)(c4ccc(Cl)cc4Cl)O3)cc2)CC1`, the outcome was inactive.

As to `COc1cc(C(=O)NC2CCN(C)CC2)ccc1Nc1ncc2c(n1)N(C1CCCC1)CC(F)(F)C(=O)N2C`, the call was inactive.

On to `O=c1[nH]sc2ccccc12`, for which the call was inactive.

As for `CN1C(=O)CC[C@H]1c1cccnc1`, the compound was called inactive.

Take `CCCCCCCCCCCO`: the compound was called inactive.

Take `CCCCCCCCCC(=O)O`: the call was inactive.

As to `CCCCOC(=O)c1ccc(O)cc1`, the result was inactive.

For the compound `c1ccc2n[nH]nc2c1`, the result was inactive.

For the compound `CN(C)c1ccc(C(=C2C=CC(=[N+](C)C)C=C2)c2ccc(N(C)C)cc2)cc1`, the AC50 was 12.3 µM (active).

For `CCCCOC(=O)CC(CC(=O)OCCCC)(OC(C)=O)C(=O)OCCCC`, the call was inactive.

For `CCO[Si](CCCNC(N)=O)(OCC)OCC`, the call was inactive.

Regarding `Oc1ccc2ccccc2c1`, the result was inactive.

Regarding `CC(O)CC(C)(C)O` (stereo not given), the call was inactive.

As to `CCCCCCCCOc1ccc(C(=O)c2ccccc2)c(O)c1`, the outcome was inactive.

Take `O=C(Nc1ccc(Cl)cc1)Nc1ccc(Cl)c(Cl)c1`: the outcome was inactive.

As for `CCCCCCCCOC(=O)c1cc(O)c(O)c(O)c1`, the compound was called inactive.

For the compound `CN1C(=O)N(c2ccccc2Br)Cc2cnc(Nc3ccc4c(c3)OCC(CO)O4)nc21` (stereo not given), the call was inactive.

Consider `O=C1O[C@H]([C@@H](O)CO)C(O)=C1O`, for which the compound was classed as inactive.

Turning to `C[C@]12CC[C@@H]3c4ccc(O)cc4CC[C@H]3[C@@H]1CC[C@H]2O`, the outcome was inactive.

Consider `Cc1cc(F)ccc1-c1cc(N2CC[C@@H](O)[C@H]2CO)ncc1N(C)C(=O)C(C)(C)c1cc(C(F)(F)F)cc(C(F)(F)F)c1`, for which the AC50 is 23.3 µM (active).

`O=C1CCC(C2CCCCC2)CC1`: the result was inactive.

With `Cc1ccc2oc(CN(Cc3ccccc3)C(=O)Nc3c(F)cc(F)cc3F)c(-c3ccc(Cl)cc3)c2c1`, the outcome was inactive.

Turning to `c1ccc2ccccc2c1`, the compound was classed as inactive.

On to `CCCCCCCC[Si](OCC)(OCC)OCC`, for which the compound was classed as inactive.

As to `CC(C)(c1cc(Br)c(O)c(Br)c1)c1cc(Br)c(O)c(Br)c1`, the call was inactive.

On to `Cc1cccc2ccccc12`, for which the compound was classed as inactive.

As for `Clc1ccccc1C(c1ccccc1)(c1ccccc1)n1ccnc1`, the AC50 was 24.2 µM (active).

Take `CO[C@H]1/C=C/O[C@@]2(C)Oc3c(C)c(O)c4c(O)c(c(/C=N/N5CCN(C)CC5)c(O)c4c3C2=O)NC(=O)/C(C)=C\C=C\[C@H](C)[C@H](O)[C@@H](C)[C@@H](O)[C@@H](C)[C@H](OC(C)=O)[C@@H]1C`: the compound was classed as inactive.

`COCC(C)OCC(C)OCC(C)O` (stereo not given): the outcome was inactive.

Consider `CCN(Cc1cccc(S(=O)(=O)O)c1)c1ccc(C(=C2C=CC(=[N+](CC)Cc3cccc(S(=O)(=O)O)c3)C=C2)c2ccccc2S(=O)(=O)[O-])cc1`, for which the result was inactive.

For the compound `c1ccc(C[n+]2cccc3ccccc32)cc1`, the outcome was inactive.

Regarding `Cc1ncc(CO)c(CO)c1O`, the outcome was inactive.

Turning to `CC(C)(C)c1csc(-c2cc3cc(OCc4ccccc4CC(=O)O)ccc3o2)n1`, the compound was classed as inactive.
